In the library only some 11% were active in any assay of this set; here they are far more common.
AmpC no deterg – inhibitors of E. coli AmpC beta-lactamase without detergent; 330,000 tested, 0.52% active; P00811; Potency, µM (doses to about 57.1 µM), usual class: inhibitors; AmpC nitrocefin hydrolysis, absorbance 480 nm, 0.0001% Triton; further: nearly all actives have a fitted effect of over 20% in size
Target sequence (P00811 whole entry, looked up): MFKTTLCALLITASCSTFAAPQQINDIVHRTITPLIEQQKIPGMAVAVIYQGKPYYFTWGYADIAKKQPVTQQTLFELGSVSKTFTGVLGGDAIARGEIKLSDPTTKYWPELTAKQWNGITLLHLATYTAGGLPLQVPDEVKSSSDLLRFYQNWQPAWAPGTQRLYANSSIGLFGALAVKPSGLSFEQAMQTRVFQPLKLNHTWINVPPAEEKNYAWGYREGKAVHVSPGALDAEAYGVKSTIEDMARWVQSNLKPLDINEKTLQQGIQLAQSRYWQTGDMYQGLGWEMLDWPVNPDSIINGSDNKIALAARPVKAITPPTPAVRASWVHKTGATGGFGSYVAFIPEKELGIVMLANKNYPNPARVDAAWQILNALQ
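AmpC (5.3 nM in the dispensed reagent) in 20 mM phosphate pH 7.0 with 0.01% (detergent screen) or 0.0001% Triton X-100 was preincubated with compounds for 15 min at room temperature. Nitrocefin was then added from an 800 uM solution, and hydrolysis was followed at 480 nm.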
Pf growth 48h – inhibits P. falciparum growth in the first generation, 48 h; P. falciparum luciferase growth in erythrocytes, 48 h; Potency, µM (series often up to 28.7 µM), hits mostly inhibitors; 310,000 tested, 5.9% active
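Parasite viability was followed by luminescence of a genomically integrated firefly luciferase. Cultures held 0.1% parasitemia at 2% hematocrit (final), incubated under 5% CO2 at 37 C.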
AmpC inh detg – inhibitors of E. coli AmpC beta-lactamase with detergent. 370,000 tested, 0.041% active. AmpC hydrolysis of nitrocefin, absorbance 480 nm, 0.01% Triton. Potency, µM (doses to about 114 µM), actives largely listed as inhibitors; further: nearly all actives have a fitted effect of over 25% in size
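AmpC (5.3 nM in the dispensed reagent) in 20 mM phosphate pH 7.0 with 0.01% (detergent screen) or 0.0001% Triton X-100 was preincubated with compounds for 15 min at room temperature. Nitrocefin was then added from an 800 uM solution, and hydrolysis was followed at 480 nm.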
Pf growth 96h – P. falciparum growth inhibition at 96 hours. AID 504834. Potency, µM (titrated, usually from 28.7 µM), most hits filed as inhibitors. 320,000 tested, 6.9% active. P. falciparum luciferase reporter growth, 96 h
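P. falciparum expressing integrated firefly luciferase, in erythrocytes at 2% hematocrit, 0.05% parasitemia, incubated with compounds 96 h at 37 C, 5% CO2. Growth inhibition read as loss of luminescence; two-generation exposure targets delayed-death apicoplast inhibitors.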
HCV inh – inhibitors of hepatitis C virus infection | Potency, µM (highest dose often 41.8 µM), hits mostly inhibitors | 340,000 tested, 3.4% active | Huh7.5.1 HCVcc-Cre infection, luciferase reporter, 44 h
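HCVcc-Cre virus at an moi near 0.5 was added right after compound to cells cultured 4 h from seeding (1,000 cells/well). Luciferase activity was determined 44 h later, 15 min after substrate addition at RT.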
AMA1-RON2 inh – inhibitors of Plasmodium falciparum AMA1-RON2 interaction; AlphaScreen AMA1-biotinylated RON2 peptide binding; Potency, µM (doses to about 58.2 µM), hits mostly inhibitors; 360,000 tested, 0.2% active; AID 720542; further: nearly all actives have a fitted effect of over 45% in size
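AMA1 (3D7) with his tag at 25 nM final met compounds first, then biotinylated RON2 peptide at 25 nM; detection used donor plus acceptor beads, 10 µg/mL apiece, read by AlphaScreen after 30 min at room temperature.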
A number is an active result; n = inactive; u = inconclusive; x = not tested or not shown; ! = not active in a repeat; [ ] = dose if it differs, or a comment. The call rests on the fitted dose curve; in most records, active means well fitted curve in the direction sought with a large enough effect; inconclusive means small, poorly fitted or top-dose-only effect, or another doubt; inactive means no such curve, though single readings can be large; an effect the other way counts as inactive or inconclusive.

SMILES	AmpC no deterg	Pf growth 48h	AmpC inh detg	Pf growth 96h	HCV inh	AMA1-RON2 inh
O=C(NC1CCCCC1)C(c1cccnc1)N(C(=O)CCl)c1cccc(Cl)c1 (stereo not drawn)	n	u	n	u	0.89µM	n
CCCC1(c2ccccc2)NC(=O)N(CC(=O)N2CC(=O)Nc3ccccc32)C1=O (stereo not drawn)	n	2.9µM	n	u	n	n
CCn1c(=O)n(CC)c2cc(N3CCCC3)c(NC(=O)Nc3cc(C)cc(C)c3)cc21	x	x	n	x	x	x
Cc1ccc(O)c(C(=O)c2cnc3c(c2)c(-c2ccc(F)cc2)c(C#N)c(=O)n3C)c1	n	u	n	u	u	n
COc1ccc(N2C(=O)CC2(/C=C/c2ccccc2OC)C(=O)NC2CCCC2)cc1 (stereo not drawn)	n	11.7µM	n	n	n	n
O=c1c2ccccc2nc2n1C(CSCc1ccc(Cl)cc1)CS2 (stereo not drawn)	n	u	n	u	10µM	n
CCC(C)NC(=O)Cn1c(=O)n(Cc2ccc(C(=O)NCCCOC)cc2)c(=O)c2ccccc21 (stereo not drawn)	x	x	n	x	x	x
O=C(NCc1ccco1)c1ccc(Br)s1	n	n	n	x	n	n
COc1ccc(CNC(=O)c2cc(S(=O)(=O)N3CCCCC3)ccc2Cl)cc1OC	n	x	x	x	11µM	n
COc1ccccc1Nc1nc(NCCO)c2ccccc2n1	n	u	n	u	x	x
Cc1ccc(CNC(=O)Cn2ccn(-c3ccc(C)c(C)c3)c(=O)c2=O)cc1	x	x	n	x	x	x
Cc1cc(O)c(C(c2ccccc2)N2CCN(c3ccccc3)CC2)c(=O)n1Cc1ccco1 (stereo not drawn)	x	x	n	x	x	x
CCCSCCCNC(=O)C1CCN(C(=O)c2cc3sccc3n2C)CC1	x	x	n	x	x	x
CCOC(=O)C(Oc1ccc2c(-c3ccccc3)cc(=O)oc2c1C)c1ccccc1 (stereo not drawn)	n	11.7µM	n	u	u	n
CC(NC(=O)CCOc1ccccc1)c1ccccc1 (stereo not drawn)	n	x	n	n	n	n
C#CCOCCOCCOCCNc1nc(N2CCN(C(=O)CCCCCCCCCCNC(=O)[C@H](CCCCN)n3cc(C)nn3)CC2)nc(N2CCN(C(=O)CCCCCCCCCCNC(=O)[C@H](CCCCN)n3cc(CCCC(=O)O)nn3)CC2)n1	n	10.4µM	u	u	n	n
COc1cccc(-c2nnc3n2N=C(c2cc(OC)ccc2OC)CS3)c1	n	u	n	u	10µM	n
CCC1OC(=O)C[C@@H](O)[C@H](C)[C@@H](OC2OC(C)CC(N(C)C)C2O)[C@@H](CC=O)C[C@@H](C)C(=O)/C=C/[C@]2(C)OC2C1C (stereo partly drawn)	x	13µM	x	0.0038µM	x	x
O=C(Nc1ccc(N2CCOCC2)cc1)c1ccc(Cl)c(S(=O)(=O)N2CCCC2)c1	n	u	n	u	6.3µM	n
CCOC(=O)C1(CCOC)CCN(Cc2ccc(COC)o2)CC1	n	n	n	u	n	n
Cc1cccc(NC(=S)NC2CC3CCC(C2)N3Cc2ccco2)c1C (stereo not drawn)	n	n	n	u	n	n
CCN(CC)c1ccc(NC(=O)CCCN2C(=O)C(c3ccccc3)Oc3cccnc32)c(C)c1 (stereo not drawn)	x	x	n	x	x	x
COc1ccc2c(c1)OC[C@H]1[C@H]2N2C(=O)CN(C)C(=O)[C@@]2(C)[C@H]1c1ccccc1	n	n	n	u	n	n
O=S(=O)(NCCN1CCOCC1)c1cc(Cl)c(Cl)cc1Cl	n	n	n	13µM	n	n
COC(=O)[C@@]1(Cc2ccc(F)cc2)[C@H]2c3cc(C(=O)N(C)C)n(CCSCCO)c3C[C@H]2CN1C(=O)c1ccccc1	n	6.57µM	n	13.1µM	n	n
SMILES	AmpC no deterg	Pf growth 48h	AmpC inh detg	Pf growth 96h	HCV inh	AMA1-RON2 inh
CC(C)CCN(Cc1ccco1)C(=O)Cn1ncc2c([nH]c3ccccc32)c1=O	x	x	n	x	x	x
COc1ccc(C2=Nn3c(nnc3-c3ccc(OC)cc3)SC2)cc1	n	10µM	n	x	3.5µM	n
COc1ccccc1CCNC(=O)C(=O)NCC1CCCN1S(=O)(=O)c1ccccc1 (stereo not drawn)	n	u	n	14.7µM	u	n
COc1ccc(Cl)cc1NC(=O)CSc1nc(=O)n(CCN(C)C)c2c1CCCC2	n	u	n	u	11.2µM	n
O=C(Nc1cccc(Cl)c1)Nc1ccccc1-n1ccnc1	n	u	n	12µM	n	n
CC1Cc2ccccc2N1C(=S)NC(=O)c1ccco1 (stereo not drawn)	n	n	n	n	n	n
CNc1c2c(nn1C)CCCC2	n	n	n	6.01µM!	u	n
COc1cc2c(cc1OC)-c1cc(N3CCc4ccccc43)nc(=O)n1CC2	n	u	n	12µM	n	n
Cc1[nH]n(-c2ccccc2)c(=O)c1N=Nc1ccc(F)cc1	n	n[0.00184 µM]	n	n	n	n
CCOC(=O)c1c(C)[nH]c(CCC(=O)Nc2ccc(Cl)cc2C)c1C	x	x	n	x	x	x
O=C(c1ccc2c(c1)CCN2S(=O)(=O)c1ccc(Cl)cc1)N1CCN(c2ccccc2)CC1	x	x	n	x	x	x
Clc1cccc(Cl)c1CSc1cc2c(nn1)-c1ccccc1CC2	n	n	n	n	n	n
Cc1ccc(-c2nnn(CC(=O)N(c3ccccc3F)C(C(=O)NCC3CCCO3)c3c[nH]c4ccccc34)n2)cc1 (stereo not drawn)	n	11.7µM	n	11.7µM	u	n
CCOc1ccc(-n2cc(-c3ccccc3)c3c(N4CCOCC4)ncnc32)cc1	n	u	n	n	11µM	u
COc1ccc(/C=N/NC(=O)c2cc(-c3ccc4c(c3)OCO4)n[nH]2)cc1OC	n	u	n	12µM	u	n[2.32 µM]
COc1cc(-c2nc(-c3cccc(C(F)(F)F)c3)no2)cc(OC)c1OC	n	u	u	11.7µM	u	n
O=C(Nc1ccccc1)c1cccc2c(=O)c3c([nH]c12)CCCC3	x	x	n	x	x	x
Cc1ccc(CNC(=O)c2ccc(Cl)c(S(=O)(=O)N3CCCCC3)c2)cc1	n	u	n	u	u	n
CCOc1ccc(NC(=O)c2cc(S(=O)(=O)N3CCCCCC3)cn2C)cc1	x	x	n	x	x	x
Cn1nc(C(=O)Nc2ccc(Cl)cc2)cc1C(=O)Nc1ccc(Cl)cc1	n	n	u	n	n	n
O=C1C(NS(=O)(=O)c2ccc(Cl)cc2)=C(N2CCCCC2)C(=O)c2ccccc21	n	u	n	u	n	11.2µM
COc1ccc(C(=O)NC(=S)NNC(=O)c2cccc(C)c2)cc1	x	x	x	x	n	n
